# From PubChem BioAssay (NCATS)
# Values joined by “and” are separate entries in the source; they are usually repeats but may differ in a detail not shown here. Equal values may be shown once. Inconclusive results are not listed. Entries that show only a call come without a potency. Active and inactive are the calls of the source. Unless noted, the call rests on the fitted dose curve; in most records, active means well fitted curve in the direction sought with a large enough effect; inconclusive means small, poorly fitted or top-dose-only effect, or another doubt; inactive means no such curve, though single readings can be large; an effect the other way counts as inactive or inconclusive.
# Tests used:
# [1] = qHTS assay for small molecule agonists of retinoid X receptor alpha signaling (AID 588544); details: HEK293T RXRa-UAS-bla, beta-lactamase reporter, 18 h; 530 nm emission
# [2] = target: Thyroid hormone receptor beta (Homo sapiens) (UniProt P10828); test: qHTS assay for small molecule agonists of thyroid hormone receptor beta signaling (AID 588545; calls by dose curve); details: TR-UAS-bla GripTite HEK 293, beta-lactamase ratio, agonist mode, 18 h, percent of T3 response, DMSO as zero; series mostly up to 76.7 µM
# Chain of Thyroid hormone receptor beta (Homo sapiens) (P10828 whole entry, looked up): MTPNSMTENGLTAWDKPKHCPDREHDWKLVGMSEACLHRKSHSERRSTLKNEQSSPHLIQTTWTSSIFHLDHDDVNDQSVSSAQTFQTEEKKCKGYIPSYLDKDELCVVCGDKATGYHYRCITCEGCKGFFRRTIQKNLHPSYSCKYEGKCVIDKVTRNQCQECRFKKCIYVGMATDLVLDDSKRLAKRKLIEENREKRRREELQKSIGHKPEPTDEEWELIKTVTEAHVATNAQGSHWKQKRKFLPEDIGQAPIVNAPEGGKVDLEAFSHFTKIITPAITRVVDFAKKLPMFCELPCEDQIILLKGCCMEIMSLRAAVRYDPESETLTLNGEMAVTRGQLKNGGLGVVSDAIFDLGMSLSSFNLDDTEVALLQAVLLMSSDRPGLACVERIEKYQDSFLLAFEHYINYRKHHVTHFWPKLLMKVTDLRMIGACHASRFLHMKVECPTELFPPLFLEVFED
# Method in brief: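 Compounds were tested as agonists in TR-UAS-bla-GripTite HEK 293 cells. After 18 hrs at 37 C, CCF4 substrate was added and fluorescence read after 2 hrs at room temperature.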
# [3] = qHTS assay for small molecule antagonists of retinoid X receptor alpha signaling (AID 588546; active means well fitted inhibition curve with a large enough effect in the signal ratio, with a control signal flat, not every such curve was filed as active; the % refers to the signal ratio;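 further: cells stimulated with 9-cis-retinoic acid as agonist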); details: HEK293T RXRa-UAS-bla, beta-lactamase ratio, antagonist mode; measured here: W530 green channel, cytotoxicity proxy
# Method in brief: (§1)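 Beta-lactamase reporter inhibition, read as CCF4 fluorescence ratio (ex 405, em 460/530 nm) after 2 h at RT. HEK293T UAS-bla cells, 2500/well, were stimulated with 9-cis-RA at 500 or 100 nM final alongside test compound for 18 h at 37 C.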
# [4] = target: Retinoic acid receptor RXR-alpha (Homo sapiens) (UniProt P19793); test: as above; details: HEK293T RXRa-UAS-bla, beta-lactamase ratio, antagonist mode
# Chain of Retinoic acid receptor RXR-alpha (Homo sapiens) (P19793 whole entry, looked up): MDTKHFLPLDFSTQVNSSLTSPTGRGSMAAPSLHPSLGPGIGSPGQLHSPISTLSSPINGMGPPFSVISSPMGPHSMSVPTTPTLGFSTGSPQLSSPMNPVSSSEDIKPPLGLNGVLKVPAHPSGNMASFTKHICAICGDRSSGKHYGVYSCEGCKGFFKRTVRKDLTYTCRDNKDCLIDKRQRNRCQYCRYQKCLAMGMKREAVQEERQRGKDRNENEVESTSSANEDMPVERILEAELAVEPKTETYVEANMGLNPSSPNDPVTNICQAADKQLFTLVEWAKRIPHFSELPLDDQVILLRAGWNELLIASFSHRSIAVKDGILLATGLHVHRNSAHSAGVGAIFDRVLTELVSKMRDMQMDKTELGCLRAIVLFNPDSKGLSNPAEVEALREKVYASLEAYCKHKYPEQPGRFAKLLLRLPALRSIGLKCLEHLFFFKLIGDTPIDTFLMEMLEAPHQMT
# Method in brief: as §1
# [5] = target: Thyroid hormone receptor beta (Homo sapiens) (UniProt P10828); test: qHTS assay for small molecule antagonists of thyroid hormone receptor beta signaling (AID 588547; active means well fitted inhibition curve with a large enough effect in the signal ratio, with a control signal flat, not every such curve was filed as active; the % refers to the signal ratio;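 further: cells stimulated with 0.4 nM T3 agonist during compound exposure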); details: TR-UAS-bla HEK293, beta-lactamase ratio, antagonist mode, 18 h
# Method in brief: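 TR-UAS-bla GripTite HEK293 cells in 2% charcoal/dextran FBS medium; compounds 0.59 nM to 92 uM with T3 at 0.4nM final, 18 h at 37 C. Beta-lactamase read by CCF4 fluorescence (460/530 nm); Hill fits gave IC50 and efficacy.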
# [6] = target: Voltage-gated inwardly rectifying potassium channel KCNH2 (Homo sapiens) (UniProt Q12809); test: qHTS Assay for Small Molecule Inhibitors of the Human hERG Channel Activity (AID 588834); details: U2OS BacMam hERG, FluxOR thallium flux fluorescence; series mostly up to 46.1 µM;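 further: top concentration of the series differs between compounds; lower thallium flux fluorescence means stronger hERG block; nearly all actives have a fitted effect of over 50% in size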
# Chain of Voltage-gated inwardly rectifying potassium channel KCNH2 (Homo sapiens) (Q12809 whole entry, looked up): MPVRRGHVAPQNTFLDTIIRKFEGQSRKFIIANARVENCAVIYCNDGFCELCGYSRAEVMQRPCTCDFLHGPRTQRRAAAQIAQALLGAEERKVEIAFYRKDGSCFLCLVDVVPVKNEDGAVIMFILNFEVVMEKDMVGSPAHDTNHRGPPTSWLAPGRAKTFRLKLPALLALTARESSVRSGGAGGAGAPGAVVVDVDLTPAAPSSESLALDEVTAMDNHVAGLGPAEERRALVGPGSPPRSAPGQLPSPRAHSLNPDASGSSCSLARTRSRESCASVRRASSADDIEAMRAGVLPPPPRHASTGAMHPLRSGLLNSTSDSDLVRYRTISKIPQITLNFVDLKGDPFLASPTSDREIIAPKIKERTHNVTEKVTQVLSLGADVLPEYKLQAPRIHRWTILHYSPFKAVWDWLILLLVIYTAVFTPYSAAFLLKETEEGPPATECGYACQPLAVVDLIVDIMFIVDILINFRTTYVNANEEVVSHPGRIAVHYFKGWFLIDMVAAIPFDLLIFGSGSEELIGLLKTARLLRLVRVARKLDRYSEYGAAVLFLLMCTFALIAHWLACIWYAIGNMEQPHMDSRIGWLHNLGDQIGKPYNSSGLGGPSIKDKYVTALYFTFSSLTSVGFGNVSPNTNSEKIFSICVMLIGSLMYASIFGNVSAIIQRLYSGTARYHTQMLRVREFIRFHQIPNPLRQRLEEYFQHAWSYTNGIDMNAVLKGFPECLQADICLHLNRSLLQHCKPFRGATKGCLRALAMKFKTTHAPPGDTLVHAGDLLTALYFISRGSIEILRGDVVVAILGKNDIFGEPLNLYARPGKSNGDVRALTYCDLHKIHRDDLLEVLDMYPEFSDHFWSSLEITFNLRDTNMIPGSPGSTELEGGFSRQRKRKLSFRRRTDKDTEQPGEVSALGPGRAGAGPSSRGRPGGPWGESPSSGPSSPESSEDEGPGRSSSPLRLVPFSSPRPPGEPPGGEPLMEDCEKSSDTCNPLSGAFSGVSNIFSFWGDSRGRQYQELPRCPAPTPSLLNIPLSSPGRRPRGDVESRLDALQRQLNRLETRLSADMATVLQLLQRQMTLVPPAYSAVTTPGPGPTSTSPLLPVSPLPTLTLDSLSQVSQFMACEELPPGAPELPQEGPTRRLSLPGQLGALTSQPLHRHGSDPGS
# Method in brief: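 Blockade is seen as reduced FluxOR thallium-flux fluorescence in U2OS cells expressing hERG from a BacMam construct, in Opti-MEM with 2% FCS. Concentration-response data fitted to the Hill equation for AC50.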
# [7] = target: Luciferin 4-monooxygenase (Photinus pyralis) (UniProt P08659); test: Biochemical firefly luciferase enzyme assay for NPC (AID 624030);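 further: purified P. pyralis luciferase at 10 nM with luciferin and ATP substrate; nearly all actives have a fitted effect of over 70% in size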; details: purified P. pyralis luciferase, luminescence, 5 min; series mostly up to 58.6 µM
# Chain of Luciferin 4-monooxygenase (Photinus pyralis) (P08659 whole entry, looked up): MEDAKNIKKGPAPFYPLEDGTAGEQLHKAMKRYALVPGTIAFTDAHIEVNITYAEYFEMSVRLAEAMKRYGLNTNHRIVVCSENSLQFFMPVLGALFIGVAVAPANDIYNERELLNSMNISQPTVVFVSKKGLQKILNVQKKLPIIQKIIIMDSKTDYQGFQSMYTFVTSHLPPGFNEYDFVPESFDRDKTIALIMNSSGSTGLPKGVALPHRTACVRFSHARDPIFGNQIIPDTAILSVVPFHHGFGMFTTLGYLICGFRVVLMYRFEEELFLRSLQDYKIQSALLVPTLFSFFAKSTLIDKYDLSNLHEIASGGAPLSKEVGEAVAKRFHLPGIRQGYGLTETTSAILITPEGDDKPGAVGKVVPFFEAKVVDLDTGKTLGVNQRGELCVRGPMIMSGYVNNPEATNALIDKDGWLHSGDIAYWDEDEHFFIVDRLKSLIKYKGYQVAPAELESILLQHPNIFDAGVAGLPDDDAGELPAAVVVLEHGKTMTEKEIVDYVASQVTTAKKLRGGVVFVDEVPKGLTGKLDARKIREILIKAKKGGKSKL
# Method in brief: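 Purified P. pyralis luciferase at 10 nM in 50 mM Tris Acetate (final), luminescence read within 5 minutes of enzyme addition to compounds. Activity normalised to PTC124 versus DMSO; concentration-response curves classed by r2, magnitude and activity.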
# [8] = S16 Schwann cell viability assay (CellTiter-Glo assay) (AID 624031); details: S16 rat Schwann cells viability, 24 h; series mostly up to 57.5 µM; further: nearly all actives have a fitted effect of over 70% in size; further: potency means the concentration at half of the fitted maximal effect
# Method in brief: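 This viability control uses native rat S16 Schwann cells grown in DMEM plus 10% FBS. After a 24 h compound treatment at 37 °C, CellTiter-Glo luminescence reports ATP content, scaled against DMSO-treated and cell-free wells.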
# [9] = S16 Schwann cell PMP22 intronic element firefly luciferase assay (AID 624032); details: S16 rat Schwann cells, PMP22 element FLuc, 24 h; series mostly up to 57.5 µM; further: nearly all actives have a fitted effect of over 30% in size
# Method in brief: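 Rat S16 Schwann cells stably carrying firefly luciferase driven by a PMP22 intronic element, in 10% FBS, treated 24 h at 37 C. ONE-Glo luminescence normalized to PTC124 control and DMSO (0%); curves classed by r2, magnitude and activity.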
# [10] = target: Peroxisome proliferator-activated receptor gamma (Homo sapiens) (UniProt P37231); test: qHTS assay for small molecule antagonists of peroxisome proliferator-activated receptor gamma signaling (AID 588537; active means well fitted inhibition curve with a large enough effect in the signal ratio, with a control signal flat, not every such curve was filed as active; the % refers to the signal ratio;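 further: reporter cells co-stimulated with 50 nM rosiglitazone agonist during compound treatment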); details: HEK293 PPARg-UAS-bla, beta-lactamase ratio, antagonist mode; series mostly up to 76.8 µM
# Chain of Peroxisome proliferator-activated receptor gamma (Homo sapiens) (P37231 whole entry, looked up): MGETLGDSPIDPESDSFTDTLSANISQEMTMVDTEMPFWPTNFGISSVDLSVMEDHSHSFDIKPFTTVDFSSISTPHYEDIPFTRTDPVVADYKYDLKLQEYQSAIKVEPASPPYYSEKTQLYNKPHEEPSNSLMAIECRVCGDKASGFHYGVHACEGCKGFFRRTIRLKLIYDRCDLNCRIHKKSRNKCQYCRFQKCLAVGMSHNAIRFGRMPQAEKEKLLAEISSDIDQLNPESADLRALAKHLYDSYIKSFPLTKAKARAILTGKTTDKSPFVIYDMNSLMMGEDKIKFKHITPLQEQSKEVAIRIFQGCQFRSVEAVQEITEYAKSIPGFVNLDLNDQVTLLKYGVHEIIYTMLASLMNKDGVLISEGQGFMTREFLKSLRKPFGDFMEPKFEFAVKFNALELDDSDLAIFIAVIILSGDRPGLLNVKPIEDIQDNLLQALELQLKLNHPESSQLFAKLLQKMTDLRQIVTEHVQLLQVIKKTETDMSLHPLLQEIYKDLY
# Method in brief: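 PPARγ-UAS-bla HEK293 cells (3000/well) in 1% charcoal/dextran-stripped FBS are treated with compound, then stimulated with 50 nM rosiglitazone for 16 h at 37 °C. Read-out is CCF4 β-lactamase fluorescence after 2 h at RT. IC50 comes from Hill fits normalised to rosiglitazone and DMSO.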
SMILES,max response [1],outcome [2],max response [3],max response [4],activity change % (negative = inhibition) [5],Potency [6],Potency [7],Potency [8],Potency [9],Potency [10]
S=C=S,-8.91%,inactive,-8.84%,10.2% (inactive),5.87% (inactive),inactive,inactive,inactive,inactive,
CCCCCCCCOC(=O)c1ccccc1C(=O)OCCCCCCCC,-12.6% and -10.6%,inactive,-8.04% and -12.9%,24.3% (inactive) and -9.86% (inactive),0.822% (inactive),inactive,inactive,inactive,inactive,inactive
ClC1C(Cl)C(Cl)C(Cl)C(Cl)C1Cl (configuration not stated),-3.03% [middle of 4 runs],inactive,-10.8% [middle of 4 runs],-6.12% (inactive) [middle of 4 runs],0.744% (inactive) [middle of 4 runs],inactive,inactive,inactive,,inactive
COC1=CC(=O)O[C@@H](/C=C/c2ccccc2)C1,,inactive,0.406%,18.3% (inactive),-5.64% (inactive),inactive,,,,inactive
O=C1C=CC(=O)C=C1,-3.86%,inactive,4.26%,-9.47% (inactive),-10.9% (inactive),inactive,,,,inactive
O=[N+]([O-])C(Br)(CO)CO,,,,,5.27% (inactive),inactive,,28.7 µM (active),,inactive
C[C@H]1CCC[C@H](O)CCCCCc2cc(O)cc(O)c2C(=O)O1,13%,,7.61%,-34.3% (inactive),,inactive,inactive,inactive,,inactive
ClC=C(Cl)Cl,-19%,inactive,-0.484% and -8.25%,5.36% (inactive) and -18.5% (inactive),-2.56% (inactive),inactive,inactive,inactive,inactive,inactive
